Assay outcomes (PubChem BioAssay)
PME-1 primary – PME-1 (human) inhibition; recombinant PME-1, FP-Rh probe fluorescence polarization; Q9Y570; 320,000 tested, 0.53% active; inhibition, % at 5.9 µM;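 active = inhibition above the campaign mean of all compounds plus 3 SD, cut at about 26% in these data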;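 also: competitive labeling of PME-1 active site by serine hydrolase directed probe; 0% = PME-1 with DMSO and 100% = wells lacking PME-1 enzyme; inhibitors block probe labeling so polarization falls and inhibition rises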
Fam108B inh – counter-screen for RBBP9 inhibitors: inhibitors of mouse Fam108B; recombinant Fam108B, FP-Rh probe fluorescence polarization; inhibition, % at 9.51 µM; 300,000 tested, 0.33% active; AID 1947;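 active = inhibition above the screen mean inhibition plus 3 SD, computed separately per campaign, cut at about 18% in these data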;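 also: inhibitors lower polarization as less probe binds the enzyme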
LYPLA1 inh – LYPLA1 (human) inhibition in PME1 counter-screen. inhibition, % at 5.9 µM. AID 2174. recombinant LYPLA1, FP-Rh probe fluorescence polarization. 320,000 tested, 0.16% active. O75608;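 active = inhibition above the mean of all tested compounds plus 3 SD, set per campaign, cut at about 14% in these data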;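 also: inhibitors block serine hydrolase probe labeling of LYPLA1 so polarization falls; 0% = enzyme with DMSO and 100% = wells lacking LYPLA1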
LYPLA2 inh – blocks human lysophospholipase 2, a PME1 counter-screen. O95372. recombinant LYPLA2, FP-Rh probe fluorescence polarization. inhibition, % at 5.9 µM. 320,000 tested, 0.38% active. AID 2177;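 active = inhibition above the screen-wide mean plus 3 SD, limit set per campaign, cut at about 26% in these data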;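 also: 0% = LYPLA2 with DMSO and 100% = wells lacking LYPLA2 enzyme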
PREPL inh – human PREPL enzyme inhibition; 320,000 tested, 0.68% active; recombinant PREPL, fluorescence polarization activity-based probe; Q4J6C6; inhibition, % at 5.96 µM;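 also: 0% = enzyme with DMSO and 100% = wells lacking enzyme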
PREPL inh cf – confirmation of human PREPL enzyme inhibitors | AID 2803 | inhibition, % at 5.96 µM | 2,000 tested, 67% active | shares compounds with PREPL inh | recombinant PREPL, fluorescence polarization activity probe;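 also: 0% = protein with DMSO and 100% = wells lacking protein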
* hit, by the source's call; . = no result shown. Hits are enriched below; roughly 1.3% of the tested compounds scored in any of these assays. Rule as the data show it, unless noted: active = inhibition above about 43%; inactive = the rest.

SMILES | PME-1 primary | Fam108B inh | LYPLA1 inh | LYPLA2 inh | PREPL inh | PREPL inh cf
O=C(NCC(=O)N1CCN(c2ccccc2)CC1)c1ccco1 | 2 | 1 | 0 | 3 | -1 | .
CN(C(=O)CSc1nc(-c2ccc(C(C)(C)C)cc2)c(C#N)c(=O)[nH]1)C1CCCCC1 | -2 | -9 | -8 | -1 | -6 | .
O=C1OC[C@@H]2CCCN2C(=O)[C@@H](CC(=O)N(CCO)Cc2ccccc2)C/C=C\C[C@H]1Cc1ccc(F)cc1 | . | . | . | . | 53* | 40
Cc1ccc(C(=O)NC(=S)Nc2ccc(N3CCN(C(=O)c4ccco4)CC3)cc2)cc1 | 9 | 3 | 4 | 18 | 48* | 37
Cc1ccc(C(=O)Oc2coc(CSc3nnc(NC(=O)c4cccs4)s3)cc2=O)cc1 | 1 | -2 | -2 | 0 | 76* | 85*
COc1ccc2cc(C(=O)C3CCCN(C(=O)c4csnn4)C3)ccc2c1 (stereo not drawn) | -5 | -4 | -3 | -7 | 22 | .
Cc1cccc(NC(=O)CCc2ccccc2)c1C | -2 | -4 | -2 | 0 | 11 | .
